Assay results: PubChem BioAssay
Where “and” joins values, the source holds several entries; their conditions need not be identical. Equal entries are not always repeated. Records with an inconclusive call do not appear. Calls of active or inactive are those of the source.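 How the source made its calls, unless noted: active means normalized viability below 100% at a tested concentration; inactive means the rest.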

Experiments:
[1] = growth inhibition of DIPG glioma cells, dose response, cell-based, SU-DIPG-XVII, MIPE5.0, CellTiter-Glo, qHTS (AID 1347060; cut-off not given, nearly all actives have AC50 up to about 26 µM); details: SU-DIPG-XVII viability, CellTiter-Glo ATP luminescence
[2] = growth inhibition of DIPG glioma cells, dose response, cell-based, SU-DIPG-XIII, MIPE5.0, CellTiter-Glo, qHTS (AID 1347064; cut-off not given, nearly all actives have AC50 up to about 23 µM); details: SU-DIPG-XIII viability, CellTiter-Glo ATP luminescence
[3] = viability loss in pontine glioma line – cell-based, SU-DIPG-XXV, MIPE5.0, CellTiter-Glo, qHTS, dose response (AID 1347065; cut-off not given, nearly all actives have AC50 up to about 26 µM;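 further: cells exposed to compound for 48 hours before ATP readout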); details: CellTiter-Glo ATP luminescence
[4] = SU-DIPG-VI glioma cell viability, MIPE4.0 library, CellTiter-Glo luminescence, qHTS (AID 1347066; cut-off not given, nearly all actives have AC50 up to about 30 µM;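 further: cells exposed to compound for 48 hours before readout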); details: CellTiter-Glo ATP luminescence
[5] = JHH-DIPG-1 glioma cell viability, MIPE5.0 library, CellTiter-Glo luminescence, qHTS (AID 1347067; cut-off not given, nearly all actives have AC50 up to about 26 µM;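 further: cells exposed to compound for 48 hours before readout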); details: JHH-DIPG-1 glioma viability, CellTiter-Glo ATP luminescence
[6] = SU-DIPG-XXV glioma cell viability, MIPE5.0 library, qHTS (AID 1347068; cut-off not given, nearly all actives have IC50 up to about 30 µM)
[7] = sensitizers of A549 cells to miR-34 induction, primary screen, imaging, A549 dox-inducible miR-34, nuclei and caspase counts (AID 1347080;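 active means compounds whose cell count with miR-34 switched on is under 0.7 times the count with it off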); details: A549 miR-34 inducible, Hoechst nuclei count, 48 h
[8] = modifiers of HSF1 nuclear foci, imaging, Selleck Cancer Library (AID 1347162; in the data active means plate-normalised HSF1 focus index below about 0.46); details: human cells, at 10 µM; SSMD: measured here: HSF1 foci SSMD mean; cell count: measured here: cell number; plate-normalised HSF1 focus index: stronger effect = lower value
[9] = survival rescue of mitochondrial mutant cells in low glucose, primary screen, MELAS cybrids, Rieske KO mouse fibroblasts, CellTiter-Glo (AID 1508586;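 active means mean z-score across replicates of 1.96 or higher in either the MELAS or the Rieske mutant cell line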;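 further: z relative to plate mean and SD of compound and empty wells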)
[10] = ovarian cancer cell viability with rucaparib, profiling panel, oncology-focused library, rucaparib conditional (AID 1508598); details: patient-derived ovarian cancer cells, CellTiter-Glo viability, 144 h, stronger effect = lower value
[11] = LFS_MB_P medulloblastoma growth inhibition, cell-based, chromothripsis tumors, cisplatin or BGB combos (AID 1671449; in the data active means inhibition above about 80%;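 further: cells exposed for 96 hours; 0% = vehicle DMSO and 100% = killing by high DMSO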); details: LFS_MB_P medulloblastoma cells
[12] = HDN33 neuroblastoma growth inhibition, cell-based, chromothripsis tumors, cisplatin or BGB combos (AID 1671450; in the data active means inhibition above about 80%;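 further: cells exposed to compound for four days; 0% = vehicle DMSO and 100% = cell killing by high DMSO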); details: HDN33 neuroblastoma cells, stronger effect = higher value

NC(=O)c1ccc(I)c([N+](=O)[O-])c1
7270: cell count ([7]; measured here: total cells with miR-34 induction, stronger effect = lower value)
13.3% and -25.3%: inhibition ([12]; BGB combo, at 5 µM)
5% and -21.1%: inhibition ([11]; measured here: combination with BGB IC40, at 0.05 µM)
6730: cell count [8]
1.45: SSMD [8]
-10.7% and -15.7%: inhibition ([11]; measured here: combination with cisplatin, at 5 µM, stronger effect = higher value)
-4.77% and -10.4%: inhibition ([12]; measured here: with BGB IC20 combination, at 0.5 µM)
0.628: z-score ([9]; Rieske KO mouse fibroblast survival, CellTiter-Glo 72 h)
0.928: fold change ([7]; measured here: relative caspase fold change +Dox/-Dox)
-7.86% and -37.5%: inhibition ([11]; measured here: combination with BGB IC40, at 0.005 µM)
active: viability ([10]; at 0.000305 µM, OCI-P5x cells, with rucaparib 20 µM, 100% = cells with rucaparib alone) 98.3% | viability ([10]; at 0.000305 µM, OCI-P5x cells, without rucaparib) 94.7% | viability ([10]; at 0.00122 µM, OCI-P5x cells, without rucaparib) 97.6% | viability ([10]; at 0.0195 µM, OCI-P5x cells, without rucaparib) 95.1% | viability ([10]; at 0.0781 µM, OCI-P5x cells, with rucaparib 20 µM, 100% = cells with rucaparib alone) 97.2% | viability ([10]; at 0.313 µM, OCI-P5x cells, without rucaparib) 88.7% | viability ([10]; at 1.25 µM, OCI-P5x cells, with rucaparib 20 µM, 100% = cells with rucaparib alone) 94.9% | viability ([10]; at 1.25 µM, OCI-P5x cells, without rucaparib) 94.9% | viability ([10]; at 5 µM, OCI-P5x cells, without rucaparib) 91.7%
-54.2% and -27.9%: inhibition ([11]; measured here: combination with cisplatin, at 0.5 µM, stronger effect = higher value)
11.8% and -4.71%: inhibition ([11]; measured here: combination with BGB IC20, at 0.005 µM)
inactive: outcome [1] | outcome [2] | outcome [3] | outcome [4] | outcome [5] | outcome [6] | fold change ([7]; stronger effect = lower value, cell number ratio, induced over uninduced) 0.861 | plate-normalised HSF1 focus index [8] 1.07 | z-score ([9]; MELAS cybrid survival, CellTiter-Glo 48 h, stronger effect = higher value) -0.444 | viability ([10]; at 0.000305 µM, OCI-C5x cells, with rucaparib 10 µM, 100% = cells with rucaparib alone) 109% | viability ([10]; at 0.000305 µM, OCI-C5x cells, without rucaparib) 119% | viability ([10]; at 0.00122 µM, OCI-C5x cells, with rucaparib 10 µM, 100% = cells with rucaparib alone) 110% | viability ([10]; at 0.00122 µM, OCI-C5x cells, without rucaparib) 116% | viability ([10]; at 0.00122 µM, OCI-P5x cells, with rucaparib 20 µM, 100% = cells with rucaparib alone) 102% | viability ([10]; at 0.00488 µM, OCI-C5x cells, with rucaparib 10 µM, 100% = cells with rucaparib alone) 113% | viability ([10]; at 0.00488 µM, OCI-C5x cells, without rucaparib) 127% | viability ([10]; at 0.00488 µM, OCI-P5x cells, with rucaparib 20 µM, 100% = cells with rucaparib alone) 101% | viability ([10]; at 0.00488 µM, OCI-P5x cells, without rucaparib) 102% | viability ([10]; at 0.0195 µM, OCI-C5x cells, with rucaparib 10 µM, 100% = cells with rucaparib alone) 127% | viability ([10]; at 0.0195 µM, OCI-C5x cells, without rucaparib) 126% | viability ([10]; at 0.0195 µM, OCI-P5x cells, with rucaparib 20 µM, 100% = cells with rucaparib alone) 103% | viability ([10]; at 0.0781 µM, OCI-C5x cells, with rucaparib 10 µM, 100% = cells with rucaparib alone) 119% | viability ([10]; at 0.0781 µM, OCI-C5x cells, without rucaparib) 117% | viability ([10]; at 0.0781 µM, OCI-P5x cells, without rucaparib) 102% | viability ([10]; at 0.313 µM, OCI-C5x cells, with rucaparib 10 µM, 100% = cells with rucaparib alone) 115% | viability ([10]; at 0.313 µM, OCI-C5x cells, without rucaparib) 117% | viability ([10]; at 0.313 µM, OCI-P5x cells, with rucaparib 20 µM, 100% = cells with rucaparib alone) 101% | viability ([10]; at 1.25 µM, OCI-C5x cells, with rucaparib 10 µM, 100% = cells with rucaparib alone) 114% | viability ([10]; at 1.25 µM, OCI-C5x cells, without rucaparib) 122% | viability ([10]; at 5 µM, OCI-C5x cells, with rucaparib 10 µM, 100% = cells with rucaparib alone) 102% | viability ([10]; at 5 µM, OCI-C5x cells, without rucaparib) 122% | viability ([10]; at 5 µM, OCI-P5x cells, with rucaparib 20 µM, 100% = cells with rucaparib alone) 110% | inhibition ([11]; at 0.5 µM, stronger effect = higher value) -30.4% and -3.77% | inhibition ([12]; at 0.5 µM) 0.82% and -18.3%
8450: cell count ([7]; measured here: total cells without miR-34 induction)
6.61% and -13.4%: inhibition ([12]; cisplatin combo, at 5 µM)
